Algae TAG accum = algal TAG accumulation induction. 0.84% of 44,000 active. calls only at 10 µM (by protocol). AID 1159537. Chlamydomonas reinhardtii TAG, Nile Red fluorescence, 72 h; call rule not given here;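 also: hits raise Nile Red signal meaning more stored TAG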
* marks the source's active call; other numbers are inactive results; i = inactive; + = active, no number. Shown is part of a subset that was picked to be rich in hits.

SMILES	Algae TAG accum
Cc1cccc(NC(=O)c2ccccc2NC(=O)c2cccc([N+](=O)[O-])c2)c1C	i
Cc1ccc(C(=O)N2CCC(C(=O)O)CC2)cc1	i
O=C(c1ccc(CN2CCOCC2)cc1)N1CCN(c2ccc(F)cc2)CC1	i
OCCN1CCN(C/C=C/c2ccccc2)CC1	i
CCC(CC)C(=O)Nc1ccc(C(=O)Nc2nccs2)cc1	+
COc1ccc(S(=O)(=O)N2CCc3ccccc3C2)cc1[N+](=O)[O-]	i
CCc1cccc(NS(=O)(=O)c2ccc(OC)cc2)c1	i
COc1cc(C)c(C)cc1S(=O)(=O)NCCN1CCOCC1	i
COc1ccc(OC)c(NC(=O)c2ccco2)c1	i
NC(=O)c1ccc(NC(=O)CCCC(=O)O)cc1	i
CCc1ccc(CN2CCCC(CO)C2)cc1 (stereo not given)	i
CCOc1ccc(C(=O)NCCCN(C)C)cc1	i
O=C(Nc1ccccc1F)c1ccc(Br)cc1	i
COc1cc(C(=O)Nc2cccc(C(=O)c3ccc(C)c(C)c3)c2)cc(OC)c1OC	+
COc1cccc(N2CCN(Cc3ccsc3)CC2)c1	+
NC(=O)COc1ccc([N+](=O)[O-])cc1	i
O=C(NCc1ccccn1)c1cc(-c2ccc3c(c2)OCO3)nc2ccccc12	i
O=C(NCC12CC3CC(CC(C3)C1)C2)NC1CCCCC1	i
O=C(Nc1ccccc1C(=O)NCCc1ccccc1)c1ccncc1	i
Nc1cc(N)nc(SCC(=O)Nc2ccc(Br)cn2)n1	i
C=CCc1cc(OC)ccc1OCCOCCn1ccnc1	+
CN(C)CCCOc1ccc(Cl)cc1Br	i
C=CCn1c(SCc2ccc([N+](=O)[O-])cc2)nnc1-c1ccc(Cl)cc1	i
COc1cccc(CN2CCN(Cc3cc(OC)c(OC)c(OC)c3)CC2)c1OC	i
CCN(Cc1ccccc1)C(=O)C1CCN(CCCc2ccccc2)CC1	+
SMILES	Algae TAG accum
CC1(C)Oc2ccc(NC(=O)c3ccc(C(=O)c4ccccc4)cc3)cc2O1	+
O=[N+]([O-])c1ccccc1CN1CCCC1	i
CN1CCC(N(C)Cc2coc3ccccc3c2=O)CC1	i
O=C1CC(N(O)c2ccccc2)C(=O)N1c1ccc(N2CCOCC2)cc1 (stereo not given)	i
O=C(NCc1ccccc1)C(=O)NC1CC1	i
Cc1cc(Cl)ccc1OCCN1CCNCC1	i
COc1ccc(CNC2CCCCC2C)cc1 (stereo not given)	i
COc1cc(CNC(C)CCc2ccccc2)cc(OC)c1 (stereo not given)	i
Cc1ccc(CN(c2ccc(C(=O)Nc3ccc(F)cc3F)cc2)S(C)(=O)=O)cc1	i
Nn1c(SCC(=O)Nc2ccccc2F)nnc1-c1ccc(Cl)cc1Cl	i
C=CCc1cc(OC)ccc1OCCn1ccnc1	i
COc1ccc(N2CCN(S(=O)(=O)c3ccccc3)CC2)cc1	i
Cc1cc(-c2ccc(NC(=O)c3ccco3)c(C)c2)ccc1NC(=O)c1ccco1	i
C/C=C(\C)CN1CCN(C/C=C/c2ccccc2)CC1	+
CCOc1ccccc1N1CCN(Cc2cccc([N+](=O)[O-])c2)CC1	i
Cc1c(N/C=C/C(=O)c2cccs2)c(=O)n(-c2ccccc2)n1C	+
c1nc(Nc2ccc(N3CCCCC3)cc2)c2c3c(sc2n1)CCCC3	i
O=[N+]([O-])c1ccccc1OCCCN1CCOCC1	i
COc1cc(C(=O)N2CCN(Cc3ccccc3F)CC2)cc(OC)c1OC	i
COc1ccc(NC(=O)Cc2nnc(NC(=O)Nc3ccc(Cl)c(Cl)c3)s2)cc1	i
Cc1ccc(NS(=O)(=O)c2ccc([N+](=O)[O-])cc2)cc1	i
Cc1cc(Cl)ccc1N(CC(=O)Nc1ccc(Br)cc1)S(C)(=O)=O	i
O=C(O)c1ccc(Oc2ccc([N+](=O)[O-])cc2)cc1	i
O=C(c1ncn[nH]1)N1CCN(c2ccc([N+](=O)[O-])c(NCc3ccc(Cl)cc3)c2)CC1	i
Cc1c(NC(=O)c2ccccc2-c2ccccc2C(=O)O)c(=O)n(-c2ccccc2)n1C	i
SMILES	Algae TAG accum
O=C(CSc1nc2ccccc2c(=O)n1-c1cccc(Cl)c1)NC1CCCCC1	i
OCCN1CCN(C2CCCCCCC2)CC1	i
Cc1cccc(C(=O)Nc2sc(C)c(C)c2C(=O)O)c1	i
O=[N+]([O-])c1ccc(CN2CCCCC2)cc1	i
CN1CCN(CCCOc2ccc(Cl)cc2C(C)(C)C)CC1	i
O=[N+]([O-])c1ccc(CN2CCOCC2)cc1	i
Cc1ccc(C)c(N2CCN(C3CCc4ccccc4C3)CC2)c1 (stereo not given)	+
Cn1c(SCC(=O)NC2CC2)nnc1-c1ccc(N)cc1	i
Cc1cc(C)cc(N(CC(=O)Nc2ccc(F)c(Cl)c2)S(C)(=O)=O)c1	i
Cc1ccc(C)c(N2CCN(C(=O)C3CCC3)CC2)c1	i
COc1ccc(-c2cc(C(=O)Nc3cc([N+](=O)[O-])ccc3OC)c3ccccc3n2)c(OC)c1	i
c1coc(CN2CCN(C3CC4CCC3C4)CC2)c1 (stereo not given)	i
CCOc1ccc(C(O)=C2C(=O)C(=O)N(c3nnc(C)s3)C2c2cccc([N+](=O)[O-])c2)cc1 (stereo not given)	i
C=CCOc1ccccc1C(=O)NC(=O)c1ccccc1	i
CC1CCN(S(=O)(=O)c2ccc(NC(=O)c3cccc([N+](=O)[O-])c3)cc2)CC1	+
C(=C\c1ccccc1)/CN1CCN(C2CCc3ccccc3C2)CC1 (stereo not given)	+
O=C(Nc1ncc(Cc2ccc(F)cc2)s1)C1CCCO1 (stereo not given)	i
O=C(c1cccs1)N1CCC(N2CCCCCC2)CC1	i
Brc1ccc(OCCCn2ccnc2)cc1	i
COc1ccc(S(=O)(=O)N2CCCC2C(=O)O)cc1OC (stereo not given)	i
Cc1ccc(Cl)cc1NC(=O)C1CC=CCC1C(=O)O (stereo not given)	i
Cc1ccc(S(=O)(=O)N2CCC(C(=O)N3CCN(c4ccccc4)CC3)CC2)cc1	i
CCc1ccc(N(CC(=O)Nc2ccc3c(c2)OCO3)S(=O)(=O)c2ccccc2)cc1	i
NS(=O)(=O)c1ccc(CCNC2CC(=O)N(c3ccccc3)C2=O)cc1 (stereo not given)	i
CC1CCCCN1S(=O)(=O)c1ccc(NC(=O)c2ccc(Cl)cc2Cl)cc1 (stereo not given)	+
SMILES	Algae TAG accum
COc1ccccc1N/C=C(\C#N)c1nc(-c2cccc(Br)c2)cs1	i
COc1ccc(NC(=O)c2ccc(-c3ccc(Br)cc3)o2)c(OC)c1	i
C1=CCC(CN2CCN(Cc3ccco3)CC2)CC1 (stereo not given)	i
Ic1ccc(OCCCn2ccnc2)cc1	i
O=C(c1ccccc1)c1ccc(OCCCCn2ccnc2)cc1	+
O=C(Nc1ccccc1C(=O)NCc1ccccc1)c1ccccc1F	i
CCN(CC)CCOc1cc(C)cc(C)c1C	i
CCC(C(=O)Nc1ccc([N+](=O)[O-])cc1)c1ccccc1 (stereo not given)	i
CCOc1ccccc1N1CCN(C(=O)c2cccc(Br)c2)CC1	i
Clc1ccc(CN2CCCCCCC2)cc1	i
COc1cc([N+](=O)[O-])ccc1NC(=O)CCCN1C(=O)c2ccccc2C1=O	i
Nc1ccc(C(=O)Nc2ccc(Cl)cc2Cl)cc1	+
C=CCc1ccccc1OCC(O)CN(C)C1CCCCC1 (stereo not given)	+
Cc1ccc(C(=O)NCc2ccccc2)cc1S(=O)(=O)N1CCCC1	i
Cc1ccc(C(=O)Nc2sc3c(c2C(N)=O)CCC(C)C3)o1 (stereo not given)	i
CCOc1ccc(C(N)CC(=O)O)cc1OC (stereo not given)	i
CC(C)c1ccc(CN2CCOCC2)cc1	+
O=C(CN1CCCCC1)Nc1ncc(Cc2ccc(F)cc2)s1	+
CCN(CC)C(=O)C1CCCN(Cc2ccc(Cl)cc2)C1 (stereo not given)	i
O=[N+]([O-])c1cccc(CN2CCN(C3CC4CCC3C4)CC2)c1 (stereo not given)	i
O=C(NCCc1ccc(Cl)cc1)C(=O)Nc1nccs1	+
